In ChEMBL document CHEMBL3988442, “University of Dundee, Small-Polar-MMV Screening Library” (2021):
The campaign covered roughly 48,000 compounds. About 13,000 (27%) showed an effect of 50% or more. The list shows a part of the results.

tested on: Wolbachia pipientis; assay: Anti-Wolbachia Cell-Based Screen; assay type: functional; design: scale not given: in the data most compounds retested in dose-response had high values; settings: 5 µM

Compound	Percent Effect [%]
CC(C)N(C)Cc1cnc2n1CCN(Cc1ccc(F)cc1)C2.O=C(O)C(F)(F)F.O=C(O)C(F)(F)F	108.1
CN1CCC(N(C)C(=O)c2cnn(-c3ccccc3Br)c2N)CC1	112.2
CN1CCCC(CNC(=O)N2CCN(Cc3ccon3)CC2)C1 (stereo not given)	-11.04
O=C(O)C(F)(F)F.O=C(c1ccco1)N1C[C@@H]2OCCN(c3ncccn3)[C@@H]2C1	113.8
CN(C)CCN(C)C(=O)NC1CCC(Oc2ccccc2C#N)CC1 (stereo not given)	-10.57
COC(=O)c1ccc(Cn2cccc(C(F)(F)F)c2=O)c(OC)c1	9.312
CSCCNC(=O)c1ccc(OC2CCN(CC(C)(C)C)CC2)c(Cl)c1	-14.62
Cc1cccc(C(=O)N2CCCN(Cc3cscn3)CC2)c1	101.4
CC(=O)N1CCC(NC[C@H]2Cn3c(-c4ccccc4)cnc3CO2)CC1	-3.853
CC(=O)Nc1nc(C(=O)NC(C)c2ccc(F)cc2)cs1 (stereo not given)	33.73
Cc1c(C(=O)N(C)CC(F)(F)F)nnn1-c1ccccc1Cl	-1.465
Cc1cn2c(n1)CCC(NC(=O)CCCn1cncn1)C2 (stereo not given)	102.3
CC(=O)NC1CCN(C(=O)Nc2cccc(C(F)(F)F)c2)CC1	-0.6218
CCN(Cc1cccc(C(=O)Nc2ncc(C)s2)c1)[C@H]1COC[C@@H]1O	-30.5
CC(c1ncc(-c2ccccc2)o1)N1CCN(C(=O)C(C)(C)C)CC1 (stereo not given)	102.5
COCC(=O)N1CCC2(CC1)CN(CC1CC1)c1ccc(F)cc12	102.5
CC(CNC(=O)c1c[nH]nn1)Oc1cccc(Br)c1 (stereo not given)	-32.96
CN1CC(=O)N(c2cccc(F)c2)CC12CCN(S(=O)(=O)C1CC1)C2.O=C(O)C(F)(F)F (stereo not given)	-1.497
O=C(O)c1ccc(F)c(S(=O)(=O)Nc2c(F)cccc2-n2cccn2)c1	-5.743
COc1ncccc1CN1CCC2(CC1)CC(OCC1CC1)CO2.O=C(O)C(F)(F)F (stereo not given)	103.5
CN(C)CC(=O)N1CCC2(CC1)COC(COc1ccccn1)C2.O=C(O)C(F)(F)F.O=C(O)C(F)(F)F (stereo not given)	11.11
CC(c1ncc(C(C)(C)C)o1)N1CCN(c2ccncc2)CC1 (stereo not given)	-9.491

Compound	Percent Effect [%]
CN(C)C[C@@H]1CN(Cc2ccccc2C#N)C[C@@H]1CO	8.186
CCOCCCn1c(NC(=O)c2ccc(C)nc2)nc2ccccc21	6.919
COCC1CC2(CCN(Cc3cccnc3)CC2)CN1c1ncccn1.O=C(O)C(F)(F)F.O=C(O)C(F)(F)F.O=C(O)C(F)(F)F (stereo not given)	-11.87
O=C(COCC1CC1)Nc1cc(S(=O)(=O)NC2CC2)ccc1F	1.35
Fc1ccc2c(c1)C(NCc1nnc3n1CCCCC3)CCCO2 (stereo not given)	-5.807
Cn1cnc2c1CCN(CC(=O)N(Cc1ccsc1)C1CC1)C2	-10.64
CCN(CC)c1nc2sc(C(=O)NCC(=O)OC)cc2s1	-6.557
CC(C)COCCC(=O)Nc1cc(-n2nnnc2C2CC2)ccc1F	3.649
Cc1cc(C(F)(F)F)nc(CNC(=O)CCC2CCCN(C)C2)n1 (stereo not given)	9.588
Cn1ccnc1COc1ccc(CSc2nncn2C2CC2)cc1	-10.32
CN(CC(=O)N1CCCC1c1ccccn1)Cc1ccccc1 (stereo not given)	-5.131
O=C(C[C@@H]1COC[C@H]2CN(CC3CC3)C[C@@H]12)N1CCCCO1.O=C(O)C(F)(F)F	-10.75
CN(Cc1ccc(F)cc1)C(=O)CN1CCCCC1Cn1cncn1 (stereo not given)	-13.17
Cc1noc(C)c1CNC(=O)N1CCCC(C)CC1 (stereo not given)	-2.86
O=C(NCCCN1CCOCC1)Nc1cnc2cc(Cl)ccc2c1O	-16.9
CC[C@@]1(O)CCN(C(=O)c2ccc(-n3cnnc3)cc2)C[C@H]1O	5.833
COCCn1cnc2ccc(NC(=O)c3ccc(OC)cc3)cc2c1=O	162.9
COc1cc(S(=O)(=O)N2CCc3ccc(F)cc32)cc(C(=O)O)c1OC	-3.468
Cc1cc(C(N)=O)ccc1NC(=O)c1nc(N2CCCCC2)ncc1Cl	-13.62
CC(C)COC(C)C(=O)NCc1ccccc1Cn1ccnc1 (stereo not given)	-1.115
COC(=O)CN(C(=O)c1ccoc1)c1cccc(F)c1	2.098
CCc1nc(CC(=O)N2CCC(C(=O)N3CCCCC3)CC2)cs1	9.16

Compound	Percent Effect [%]
CC(C)(C)c1nc2cc(NC(=O)Cn3ccc(=O)[nH]c3=O)ccc2o1	-2.056
CC(C)C(=O)NCc1ccc(-n2cncn2)nc1	-6.912
Cc1cccc(S(=O)(=O)N2Cc3nccn3CC(CN(C)C)C2)c1 (stereo not given)	117.9
COc1ccccc1C1CCN(C(=O)CN2C(=O)OC(C)(C)C2=O)CC1	112.8
Cc1cnc2n(c1=O)C(CC(=O)NCc1cc(-c3cccs3)on1)CS2 (stereo not given)	-18.75
CC(C)n1ccnc1C1CCCN(c2cncc(N(C)C)n2)C1 (stereo not given)	9.354
Cc1oncc1C(=O)N1CCC2(CC1)CC(c1ccccc1)C(=O)N2C (stereo not given)	-5.401
Cc1cc(C)n(CCNC(=O)c2ncc[nH]2)c(=O)n1	-0.5408
CCN(Cc1noc(C2CC2)n1)Cc1ccc(C#N)cc1F	-1.413
Cc1nn2c(N3CCS(=O)(=O)CC3)cc(-c3ccccc3)nc2c1C	-7.306
CSc1ncccc1C(=O)N1CCC2(CC1)OCCCC2O (stereo not given)	-4.189
CC(C)(C)NS(=O)(=O)c1ccccc1CNCc1cccc(O)c1	-1.047
Cc1cc(N2CCC(O)CC2)nc(C2CCCN2C)n1 (stereo not given)	110.3
COc1ccc(CCNC(=O)N2CCN(C)[C@@H]3CS(=O)(=O)C[C@@H]32)cc1	3.976
O=C(c1cccc(C(F)(F)F)c1)N1CC(=O)N(C2CCC2)CC(O)C1 (stereo not given)	119.9
COc1cc(CNC2CCc3nc(C)nn3C2)cc2c1OCO2 (stereo not given)	104.6
CCOCC(=O)Nc1ccc(-n2ccc(C(N)=O)n2)cc1	5.23
CS(=O)(=O)CCOCCNc1ccc(C#N)cc1F	-9.887
C[C@@H]1CN(C(=O)c2cc(Cn3cnc4ccccc43)on2)C[C@H](C)O1	-0.2425
CC(=O)N1[C@H](Cn2cncn2)C[C@@H]2CN(c3ncc(F)cn3)CC[C@@H]21.O=C(O)C(F)(F)F	-4.782
Cc1occc1C(=O)N1CCn2c(Cn3cncn3)cnc2C1C (stereo not given)	120.5
